Hits are enriched below; roughly 21% of the tested compounds scored in any of these assays.
ELG1 repair inh: qHTS screen for small molecules that inhibit ELG1-dependent DNA repair in human embryonic kidney (HEK293T) cells expressing luciferase-tagged ELG1; HEK293T ELG1-luciferase reporter, luminescence, 16 h; DNA damage induced by 5-fluorouridine; Potency, µM (series often up to 46.1 µM), most hits filed as inhibitors; 330,000 compounds, 2.3% hits; AID 504467, 2011; also: nearly all actives have a fitted effect of over 55% in size
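Luminescence from the luciferase reporter, measured 30 min after ONE-Glo reagent at room temperature, was the read-out. Beforehand, 2,000 cells per well were exposed for 16 hr at 37 °C to 5-fluorouridine together with compound or vehicle.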
DT40 TDP1 CPT: qHTS for Inhibitors of human tyrosyl-DNA phosphodiesterase 1 (TDP1): qHTS in cells in presence of CPT | chicken DT40 Tdp1-/-;hTDP1 cells + 20 nM CPT, ATP luminescence, 48 h | AID 686979, 2013 | Potency, µM (doses to about 46.2 µM), hits mostly inhibitors | 420,000 compounds, 12% hits; also: nearly all actives have a fitted effect of over 55% in size
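Chicken DT40 Tdp1-/- cells stably complemented with human TDP1 were seeded at 400 cells/well in medium containing 20 nM camptothecin, exposed to pin-transferred compounds, and grown at 37 °C for at least 48 hr. Viability was read as ATP luminescence.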
TDP1 cell noCPT: qHTS for Inhibitors of human tyrosyl-DNA phosphodiesterase 1 (TDP1): qHTS in cells in absence of CPT | DT40 Tdp1-/- hTDP1 cells, no CPT, ATP luminescence, 48 h | 420,000 compounds, 15% hits | Potency, µM (top dose mostly 46.2 µM), actives largely listed as inhibitors; also: nearly all actives have a fitted effect of over 55% in size
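Cells were dispensed at 400 per well, compounds added by pin tool, plates incubated ≥48 hr at 37 °C, then CellTiter-Glo added for 30 min at room temperature before luminescence reading. Line: DT40 Tdp1-/- complemented with hTDP1; camptothecin omitted.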
RORg inh: qHTS for inhibitors of ROR gamma transcriptional activity. Nuclear receptor ROR-gamma (Mus musculus), P51450. Drosophila S2 Gal4-RORgamma UAS-luciferase reporter, 20 h. Potency, µM (highest dose often 53.6 µM), hits mostly inhibitors. 310,000 compounds, 5.4% hits. AID 2551, 2010; also: nearly all actives have a fitted effect of over 60% in size
Target sequence (P51450 whole entry, looked up, the tested form may be a part): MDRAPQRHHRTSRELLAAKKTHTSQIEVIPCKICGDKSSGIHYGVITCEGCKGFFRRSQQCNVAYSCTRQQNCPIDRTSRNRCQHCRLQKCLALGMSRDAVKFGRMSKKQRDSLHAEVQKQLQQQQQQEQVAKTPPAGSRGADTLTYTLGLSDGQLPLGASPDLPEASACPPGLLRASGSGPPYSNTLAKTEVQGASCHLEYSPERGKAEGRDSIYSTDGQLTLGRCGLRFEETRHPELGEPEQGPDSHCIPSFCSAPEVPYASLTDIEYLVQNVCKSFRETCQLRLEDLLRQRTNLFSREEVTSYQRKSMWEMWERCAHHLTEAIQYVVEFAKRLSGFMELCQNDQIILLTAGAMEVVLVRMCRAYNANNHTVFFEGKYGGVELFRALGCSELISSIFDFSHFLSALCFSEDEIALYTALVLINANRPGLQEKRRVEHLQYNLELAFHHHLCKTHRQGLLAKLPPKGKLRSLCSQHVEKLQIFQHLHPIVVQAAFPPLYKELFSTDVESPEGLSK
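Drosophila S2 cells stably expressing Gal4-DBD/mouse RORγ fusion under metallothionein promoter plus UAS-luciferase; compound 1 h, then 700 uM CuSO4 induction for 20 h at ambient temperature; inhibition read as reduced luminescence.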
Gal4-VP16 FLuc: VP16 counterscreen qHTS for inhibitors of ROR gamma transcriptional activity; Drosophila S2 Gal4-VP16 UAS-luciferase, luminescence, 20 h; Potency, µM (series often up to 53.6 µM), most hits filed as inhibitors; 310,000 compounds, 3.5% hits; AID 2546, 2010;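 also: Gal4-VP16 expression switched on by copper sulfate through the metallothionein promoter; nearly all actives have a fitted effect of over 50% in size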
IL-1B inflam inh: qHTS for Inhibitors of Inflammasome Signaling: IL-1-beta AlphaLISA Primary Screen | THP-1 LPS/ATP IL-1B secretion, AlphaLISA, 16 h; active compounds read low | activity change, % at 57.5 µM | 360,000 compounds, 4.7% hits; in the data active = activity change below about -50%; inconclusive = mostly about -30% to -49%
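Secreted IL-1B measured by AlphaLISA bead assay after 16 h compound exposure of THP-1 cells; compounds (final up to 57.5 uM) added 1 h before LPS (250 ng/mL) and ATP (1.25 mM) stimulation; lower signal means less secretion.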
Large screens that a line does not name were inactive. Unless noted, calls follow the shape of the dose curve; as a rule, active = well fitted curve in the direction sought with a large enough effect; inconclusive = small, poorly fitted or top-dose-only effect, or another doubt; inactive = no such curve, though single readings can be large; an effect the other way counts as inactive or inconclusive.

COc1ccc(C2CCN(Cc3cccnc3)CC2O)cc1 (stereo not drawn)	none
O=C(NCC1CCN(Cc2cccc(Cl)c2)CC1)c1cc2ccc3cccnc3c2[nH]1	TDP1 cell noCPT inconclusive (no result: ELG1 repair inh, RORg inh, Gal4-VP16 FLuc, IL-1B inflam inh)
O=C(c1cccc(F)c1F)N1CCOc2ccc(CN3CCN(Cc4ccccn4)CC3)cc2C1	none (no result: ELG1 repair inh, RORg inh, Gal4-VP16 FLuc, IL-1B inflam inh)
COc1ccc(CN(C)CC(=O)Nc2cc(OC)c([N+](=O)[O-])cc2C)c(OC)c1	ELG1 repair inh 16µM, DT40 TDP1 CPT 13µM, TDP1 cell noCPT 15µM, IL-1B inflam inh inconclusive
COCCNC(=O)c1c(NC(=O)Cc2coc3cc(C)ccc23)sc2c1CCCC2	DT40 TDP1 CPT 23µM, TDP1 cell noCPT inconclusive (no result: ELG1 repair inh, RORg inh, Gal4-VP16 FLuc, IL-1B inflam inh)
Cc1ccc(C)c(N2CCN(C(=O)c3cccc(-n4c(C)nc5cccnc54)c3)CC2)c1	DT40 TDP1 CPT 7.3µM, TDP1 cell noCPT 13µM (no result: ELG1 repair inh, RORg inh, Gal4-VP16 FLuc, IL-1B inflam inh)
c1ccc2c(-c3c[nH]c4ccccc34)c3ccccc3nc2c1	ELG1 repair inh inconclusive, DT40 TDP1 CPT inconclusive, TDP1 cell noCPT 16.4µM
CCCC1([C@H](O)C/C=C/[C@H]2[C@H](O)CC(=O)[C@@H]2CCCCCCC(=O)OC)CCC1	DT40 TDP1 CPT 15µM, TDP1 cell noCPT 11µM, Gal4-VP16 FLuc inconclusive (no result: ELG1 repair inh, IL-1B inflam inh)
COc1ccc(C2CC(c3ccc(Br)cc3)=NN2C(=O)CSC2=NCCS2)cc1 (stereo not drawn)	ELG1 repair inh inconclusive, DT40 TDP1 CPT 16µM, TDP1 cell noCPT 16µM, IL-1B inflam inh -65
O=C(NCc1ccco1)C1CCN(S(=O)(=O)c2cccc([N+](=O)[O-])c2)CC1	none
Cc1cc(NCc2ccccn2)n2ncc(-c3ccccc3)c2n1	ELG1 repair inh inconclusive, DT40 TDP1 CPT 0.164µM, TDP1 cell noCPT 0.146µM, RORg inh 0.0891µM, Gal4-VP16 FLuc 0.316µM
O=C(Nc1cccc2nsnc12)c1cccs1	ELG1 repair inh inconclusive, RORg inh inconclusive
O=S(=O)(c1ccccc1)N1CCC[C@@]2(CCN(c3ncccn3)C2)C1	none (no result: ELG1 repair inh, IL-1B inflam inh)
CCCOc1ccc(Oc2nc(NCC(C)C)nc(N(C)C)n2)nn1	DT40 TDP1 CPT inconclusive, TDP1 cell noCPT 13µM (no result: ELG1 repair inh, RORg inh, Gal4-VP16 FLuc, IL-1B inflam inh)
CCCCn1c(=N)n(CC(=O)c2ccc([N+](=O)[O-])cc2)c2ccccc21	RORg inh 1.3µM (no result: DT40 TDP1 CPT, TDP1 cell noCPT, IL-1B inflam inh)
Cc1ccc(SCC(=O)NC2CCS(=O)(=O)C2)cc1C (stereo not drawn)	none (no result: RORg inh, Gal4-VP16 FLuc)
CN1CCN2c3ccccc3CC3(C(=O)OC(C)(C)OC3=O)C2C1 (stereo not drawn)	none (no result: ELG1 repair inh, RORg inh, Gal4-VP16 FLuc, IL-1B inflam inh)
O=C(Nc1ccc(F)cc1F)c1cc(CN2CCOCC2)on1	none (no result: ELG1 repair inh, RORg inh, Gal4-VP16 FLuc, IL-1B inflam inh)
c1ccc(CCNc2nc(-c3ccncc3)nc3ccccc23)cc1	ELG1 repair inh 15µM, DT40 TDP1 CPT 21µM, TDP1 cell noCPT 18µM, RORg inh inconclusive
COc1ccc(Cn2nnnc2C(c2ccccc2)N2CCN(C3CCCC3)CC2)cc1 (stereo not drawn)	DT40 TDP1 CPT inconclusive, TDP1 cell noCPT inconclusive
CCCn1c(/C=C/c2ccco2)nc2ccccc21	ELG1 repair inh inconclusive, DT40 TDP1 CPT 16µM, TDP1 cell noCPT inconclusive, Gal4-VP16 FLuc inconclusive
O=C(c1ccc(CS(=O)(=O)c2ccc(Br)cc2)o1)N1CCN(c2ccc(F)cc2)CC1	DT40 TDP1 CPT inconclusive, TDP1 cell noCPT 23µM
Cc1ccc(CNc2nc3ccccc3n2C)o1	ELG1 repair inh inconclusive
O=C(Nc1ccc2ccccc2c1)c1ccccc1O	ELG1 repair inh inconclusive, DT40 TDP1 CPT 13µM, TDP1 cell noCPT 10µM, RORg inh inconclusive, Gal4-VP16 FLuc inconclusive, IL-1B inflam inh -69
O=C(O)C(Cc1ccnc2ccccc12)=NO	none (no result: ELG1 repair inh, RORg inh, Gal4-VP16 FLuc)
Fc1ccccc1Nc1nc(-c2ccncc2)nc2ccccc12	ELG1 repair inh 2.6µM, TDP1 cell noCPT inconclusive
CN(Cc1ccccc1F)C(=O)c1cccc(NC(=O)CC2SC(N3CCCCC3)=NC2=O)c1 (stereo not drawn)	DT40 TDP1 CPT 18.4µM, TDP1 cell noCPT 23.1µM (no result: ELG1 repair inh, RORg inh, Gal4-VP16 FLuc)
Cn1c(=O)n(CCCOc2ccc(Cl)cc2)c2ccccc21	DT40 TDP1 CPT 15µM, TDP1 cell noCPT 18µM
O=C(Nc1ccc(N2CCOCC2)cc1)C1CCCN(S(=O)(=O)c2ccccc2)C1 (stereo not drawn)	DT40 TDP1 CPT inconclusive, TDP1 cell noCPT inconclusive
CCN(CC)c1ccc(NS(=O)(=O)c2ccc(-c3coc(C)n3)cc2)c(C)c1	DT40 TDP1 CPT 16µM, TDP1 cell noCPT 18µM (no result: ELG1 repair inh, RORg inh, Gal4-VP16 FLuc, IL-1B inflam inh)
